Test results taken from PMC4336329 (PLoS ONE, 2015).
Out of some 310,000 compounds screened, about 14,000 (4.5%) showed an effect of 50% or more. The effect is printed as a negative number. What follows is part of a selection rich in strong results, with near analogues and random picks from the rest.

These compounds were tested against human ether-à-go-go-related gene (hERG) potassium channel (human, UniProt Q12809) (assay: primary screen, population patch clamp on CHO cells stably expressing hERG; higher = less effect of the substance).
Sequence of human ether-à-go-go-related gene (hERG) potassium channel (Q12809 whole entry, looked up): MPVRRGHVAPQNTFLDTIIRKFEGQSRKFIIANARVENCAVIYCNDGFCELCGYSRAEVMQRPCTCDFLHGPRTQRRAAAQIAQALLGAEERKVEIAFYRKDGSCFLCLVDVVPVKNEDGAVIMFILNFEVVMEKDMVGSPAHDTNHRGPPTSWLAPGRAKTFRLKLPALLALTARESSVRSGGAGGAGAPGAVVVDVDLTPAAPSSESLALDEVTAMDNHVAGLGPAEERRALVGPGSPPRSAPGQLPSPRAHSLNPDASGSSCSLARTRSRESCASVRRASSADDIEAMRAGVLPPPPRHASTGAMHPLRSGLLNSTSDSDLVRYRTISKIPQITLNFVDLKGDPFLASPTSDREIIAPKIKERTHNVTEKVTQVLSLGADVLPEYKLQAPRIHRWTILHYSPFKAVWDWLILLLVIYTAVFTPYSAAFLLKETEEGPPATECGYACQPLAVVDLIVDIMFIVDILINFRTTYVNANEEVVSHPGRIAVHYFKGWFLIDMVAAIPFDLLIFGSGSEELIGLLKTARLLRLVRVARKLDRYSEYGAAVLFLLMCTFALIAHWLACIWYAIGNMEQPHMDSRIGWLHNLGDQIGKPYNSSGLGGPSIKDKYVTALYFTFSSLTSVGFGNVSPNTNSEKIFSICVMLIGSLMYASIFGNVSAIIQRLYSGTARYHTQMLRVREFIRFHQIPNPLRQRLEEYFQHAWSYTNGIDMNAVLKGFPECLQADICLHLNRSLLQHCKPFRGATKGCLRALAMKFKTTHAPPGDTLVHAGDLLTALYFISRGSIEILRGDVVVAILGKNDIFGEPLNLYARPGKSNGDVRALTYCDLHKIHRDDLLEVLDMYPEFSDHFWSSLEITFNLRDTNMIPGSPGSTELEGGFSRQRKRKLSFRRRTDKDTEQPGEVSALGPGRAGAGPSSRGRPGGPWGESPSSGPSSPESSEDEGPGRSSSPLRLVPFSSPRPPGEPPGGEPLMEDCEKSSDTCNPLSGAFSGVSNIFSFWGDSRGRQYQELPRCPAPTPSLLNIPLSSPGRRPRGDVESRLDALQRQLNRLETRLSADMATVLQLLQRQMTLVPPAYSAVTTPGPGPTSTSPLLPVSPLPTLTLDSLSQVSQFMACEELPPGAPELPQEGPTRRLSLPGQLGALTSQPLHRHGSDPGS
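Also: peak tail current of the secondary pulse compared with the same well before compound.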

Row | SMILES | hERG current change (%, negative = inhibition) at 10uM
1 | Cc1ccccc1OCC(=O)N(Cc1nnc(-c2ccc(Cl)cc2)o1)C(C)C | -53.5%
2 | CCn1c(Cn2nnc(-c3ccccc3)n2)nnc1SCC(=O)Nc1ccccc1 | -7.39%
3 | C=CCc1cccc2cc(C(=O)OCC)c(=O)oc12 | -42.3%
4 | COc1cc(OC)cc(C(=O)NCCNC(=O)c2ccccn2)c1 | 14.3%
5 | NS(=O)(=O)c1ccc(CCNc2nc(CN3CCOCC3)nc3sc4c(c23)CCC4)cc1 | -31.2%
6 | O=C(COC(=O)CNC(=O)c1ccc(Cl)cc1)Nc1ncc(C(F)(F)F)cc1Cl | -31.8%
7 | Cc1ccc(/C=C(\NC(=O)c2ccc(C)cc2)C(=O)NCCCn2ccnc2)cc1 | -84.9%
8 | COc1ccc(CCNC(=O)c2cc3c(=O)n4ccccc4nc3n(C3CCCCC3)c2=N)cc1 | -81.3%
9 | O=C(N/C(=C\c1cccc([N+](=O)[O-])c1)C(=O)N1CCOCC1)c1ccco1 | 14.9%
10 | C[C@H]1CN=C(Nc2ccccc2)N1CC1CCC1 | -0.391%
11 | Cc1ccc2c(c1)c(=O)c1c3n2CCN(CC2CO2)C3CC1 (centres unmarked) | 4.27%
12 | O=c1nc2n(c3ccc([N+](=O)[O-])cc13)CCCCC2 | -15.4%
13 | O=C(O)COc1ccc(/C=C2/SC(=S)N(Cc3ccccc3)C2=O)cc1 | 17.3%
14 | Cc1csc(NC(=O)CSc2nncc(=O)n2N)n1 | 19%
15 | COc1cccc(SCc2noc(C(=O)NCCCN3CCOCC3)c2C(=O)NCCCN2CCOCC2)c1 | -4.2%
16 | Cc1occc1C(=O)NNS(=O)(=O)c1ccc(Cl)cc1 | 7.64%
17 | O=C(c1ccco1)N1CCN(S(=O)(=O)c2ccc3c(c2)OCCO3)CC1 | -0.283%
18 | N#CCSc1nc2ccccc2c(=O)n1CCCC(=O)NCC1CCCO1 (centres unmarked) | -12.4%
19 | CCN1CCCC1CNCc1ccccc1OCc1ccc(F)cc1.Cl (centres unmarked) | -65%

Row | SMILES | hERG current change (%, negative = inhibition) at 10uM
20 | Cc1ccc2nc(SCC(=O)Nc3ccc(C(N)=O)cc3)[nH]c2c1 | 3.74%
21 | CC1CCN(CCOc2ccc(OCc3ccccc3)cc2)CC1.O=C(O)C(=O)O | -70.9%
22 | Cc1cc(C(C)(C)CC(C)(C)C)ccc1OCCOCC[N+](C)(C)Cc1ccccc1.[Cl-] | -80.9%
23 | CCc1ccccc1NC(=S)N(CCN1CCCCCC1)Cc1ccco1 | -46.8%
24 | COc1ccccc1NC(=S)N1CCN(Cc2ccc3c(c2)OCO3)CC1 | -1.31%
25 | COc1ccccc1CC(=O)NCCc1c[nH]c2ccccc12 | 5.81%
26 | O=C(c1ccccc1)c1ccc(C(=O)N2CCN(c3ccccc3Cl)CC2)cc1 | -13.3%
27 | COC(=O)c1ccc(OC(C)C(=O)c2ccc(C)cc2)cc1 (centres unmarked) | -21.5%
28 | COc1ccc(-c2csc(CCn3nc(C)cc3C)n2)cc1 | 4.1%
29 | O=C(c1ccco1)N1CCN(C(=O)c2ccc(-c3ccc(Cl)cc3)o2)CC1 | -78.8%
30 | O=C(Cc1cccs1)N/N=C/C(Br)=C/c1ccccc1 | 10.1%
31 | CCOC(=O)c1c(C)[nH]c(C(=O)COC(=O)/C=C/c2ccc(O)c(OC)c2)c1C | 2.87%
32 | COc1ccc(S(=O)(=O)N2CCC3(CC2)OCCN3S(=O)(=O)c2cccs2)cc1 | -23.8%
33 | Cc1onc(-c2ccccc2)c1CNC(=O)C1COc2ccccc2O1 (centres unmarked) | -23%
34 | N#Cc1ccc(CN2CCN(C(=O)CNS(=O)(=O)c3ccc4c(c3)OCCCO4)CC2)cc1 | -20.8%
35 | NC(=O)CSc1nnc(NC(=O)c2cccc(S(=O)(=O)N3CCCCC3)c2)s1 | 25.3%
36 | Cc1ccc(CC(=O)Nc2ccc(S(=O)(=O)Nc3ncccn3)cc2)cc1 | 19.9%
37 | CN1CC(=O)N=C1N | 8.56%
38 | O=C(Nc1ccccc1C(=O)Nc1ccc(Br)cn1)c1cccc([N+](=O)[O-])c1 | 16.6%

Row | SMILES | hERG current change (%, negative = inhibition) at 10uM
39 | CCc1nc2c(n1O)CCc1nonc1-2 | 4.58%
40 | COCCNC(=O)c1cc2sccc2n1C | 1.67%
41 | CC1=C[C@H](C)[C@H](c2c(F)cccc2Cl)CC1=O | 6.22%
42 | COc1cc(/C=N/NC(=O)CCN2CCN(C(c3ccccc3)c3ccccc3)CC2)ccc1O | -78.7%
43 | Cc1cc2c(cc1C)NC(=O)CC(C(F)(F)C(F)(F)C(F)(F)F)=N2 | 9.6%
44 | CCc1cccc(CC)c1NC(=O)C1CCN(C(=O)c2ccco2)CC1 | 2.93%
45 | O=C(Nc1ccc(Cl)cc1Cl)c1csc(-c2cccnc2)n1 | -1.42%
46 | Cc1ccc(S(=O)(=O)N2CCN(C(=O)C3CSC4(C)CCC(=O)N34)CC2)cc1C (centres unmarked) | -13.8%
47 | CC(C)(CO)NCc1cc(Br)ccc1OCc1ccccc1.Cl | -35.5%
48 | CCN(CC)CCC(c1ccc(N(C)C)cc1)c1c(OC)cc(OC)c2ccc(=O)oc12 (centres unmarked) | -11.7%
49 | O=C(C1CCN(c2nnc(-n3cccc3)s2)CC1)N1CCN(Cc2ccc3c(c2)OCO3)CC1 | -68.2%
50 | O=C(COc1ccc(F)cc1)Nc1nnc(-c2ccncc2)s1 | -6.52%
51 | COc1ccc(-c2cc(C(F)(F)F)n3ncc(C(=O)N(C)Cc4ccccc4)c3n2)cc1 | -17%
52 | CC(=O)N1CCN(CC(=O)Nc2c(Cl)cc(Cl)cc2Cl)CC1 | -54.2%
53 | Cc1ccc(N2C(=O)c3cccc4c(C(=O)O)ccc(c34)C2=O)cc1 | 8.57%
54 | CC(=O)C1C(c2cccc(F)c2)c2c(n[nH]c2C)CC1(C)O (centres unmarked) | 15.7%
55 | O=C(COC(=O)C1=COCCO1)Nc1ccc(F)c(F)c1 | -1.21%
56 | COc1ccc(CCNC(=O)C2CC(c3ccc([N+](=O)[O-])cc3)=NO2)cc1 (centres unmarked) | -61.6%
